Inconclusive results are not listed. Where a call stands in place of a potency, no number is given. Active and inactive are the calls of the source. The call rests on the fitted dose curve; in most records, active means well fitted inhibition curve with a large enough effect; inconclusive means small, poorly fitted or top-dose-only effect; inactive means no such curve, though single readings can be large or run the other way.
Potency means the concentration at half of the fitted maximal effect.

A short description of this experiment: P-glycoprotein substrates identified in KB-3-1 adenocarcinoma cell line, qHTS therapeutic library screen (AID 1346986). Further: nearly all actives have a fitted effect of over 60% in size.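 Further: potency is for cytotoxicity meaning loss of cell viability.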 The following applies: KB-3-1 parental cells viability, CellTiter-Glo, 72 h; series mostly up to 44.5 µM. How it is done: The ATP-binding cassette transporters P-glycoprotein (P-gp) is known to limit brain penetration of many chemotherapy drugs. […] We used the CellTiter-Glo viability assay to test library compounds against the parental KB-3-1 human cervical adenocarcinoma cell line and the colchicine-selected sub-line KB-8-5-11 that over-expresses P-gp. KB-8-5-11 cells were also tested in the presence of a P-gp inhibitor (tariquidar) to assess reversability of transporter-mediated resistance. Of the tested compounds, a total of 90 P-gp substrates were identified including 55 newly identified P-gp substrates. Substrates were confirmed using an orthogonal killing assay against HEK-293 cells transfected with P-gp. As exemplars, we confirmed that AT7159 (cyclin-dependent kinase inhibitor); AT9283, (Janus kinase 2/3 inhibitor); ispinesib (kinesin spindle protein inhibitor); gedatolisib (PKI-587, phosphoinositide 3-kinase/mammalian target of rampamycin inhibitor); GSK-690693 (AKT inhibitor); and KW-2478 (heat shock protein 90 inhibitor) were substrates , and direct ATPase stimulation was assessed. ABCG2 was also found to confer high levels of resistance to AT9283, GSK-690693 and gedatolisib, while ispinesib, AT7519 and KW-2478 were weaker substrates.
The HeLa derivative cell line, KB-3-1, and its colchicine-selected, P-gp-overexpressing subline, KB-8-5-11 were maintained in DMEM with 10% FCS and Pen/Strep with glutamine at 37 degree C in 5% CO2. For KB-8-5-11 cells, colchicine was added to the medium at a concentration of 100 ng/mL. HEK-293 cells transfected with empty vector (pcDNA) or vector containing human ABCB1 (MDR-19) or ABCG2 (R-5) have been described previously (Robey, Lin, Qiu, Chan & Bates, 2011) and were maintained in EMEM supplemented with 10% FCS, Pen/Strep and glutamine with 2 mg/ml G418 to select for the expression of the transporter. Cultures were confirmed to be free of mycoplasma infection using the MycoAlert Mycoplasma Detection Kit (Lonza, Walkersville, MD). For the screen, assay medium was identical to culture medium except for KB-8-5-11 where colchicine was excluded from the medium.
All cell lines were plated into 1536-well plates at 500 cells/well in 5 uL media. Compounds were then pinned in dose-response using a 1536-head pin tool (Kalypsis, San Diego, CA) and plates were incubated at 37 degree C in 5% CO2 for an additional 72 h. CellTiter-Glo reagent (Promega) was dispensed into the wells, incubated for 5 min and luminescence was read on a ViewLux instrument (Perkin-Elmer). Cytotoxic compounds were defined as those that yielded a curve class of -1.1, -1.2, -2.1, -2.2, -2.3, or -2.4, a maximum response of >50% and an AC50 of < 10 uM. Cherry-picked hits from screening analysis were tested with both the KB pair of cell lines, and the pcDNA (empty vector control) and MDR-19 (P-gp overexpressing) pair were tested, in the absence and presence of tariquidar.
For `C[C@@H]1[C@H](O)[C@@H](C)C=CC=CCCC=CC=CC=CC=C[C@H](O[C@H]2O[C@@H](C)[C@H](O)[C@@H](N)[C@@H]2O)CC2O[C@](O)(C[C@@H](O)[C@H](O)CC[C@@H](O)C[C@@H](O)C[C@@H](O)CC(=O)O[C@H]1C)C[C@H](O)[C@H]2C(=O)O`, the Potency entry was “inactive”. The entry for `Oc1ccc2c3c1O[C@H]1c4[nH]c5c(c4C[C@@]4(O)[C@@H](C2)N(CC2CC2)CC[C@]314)C[C@@]1(O)[C@H]2Cc3ccc(O)c4c3[C@@]1(CCN2CC1CC1)[C@H]5O4` is “inactive”. Regarding `CCCN1CCO[C@@H]2c3cc(O)ccc3OC[C@@H]21`, the Potency result is “inactive”. `CC(C)N(CCNC(=O)CN1CCCC1=O)C(C)C`: the Potency result was “inactive”. As for `CC(C)(C)[C@]1(O)C[C@@H]2OC(=O)C[C@@]23C(=O)O[C@@H]2OC(=O)[C@H](O)C213` (some centres undefined), the Potency result is “inactive”.

Consider `CC1=NN=C(c2ccc(N)cc2)c2cc3c(cc2C1)OCO3`, for which the Potency result was “inactive”.

With `CC(O)=C(C#N)C(=O)Nc1cc(Br)ccc1Br`, the Potency entry was “inactive”. As for `O=c1cccc2n1CC1CNC[C@H]2C1`, the Potency entry is “inactive”. The entry for `CCNC(=O)CC1N=C(c2ccc(Cl)cc2)c2cc(OC)ccc2-n2c(C)nnc21` (centres undefined) is “inactive”; for `O=C(O)C(Cl)Cl` it is “inactive”; for `CC(=O)NCCc1c[nH]c2ccccc12` it is “inactive”. Turning to `CC(=O)N(C)c1cccc(-c2ccnc3c(C(=O)c4cccs4)cnn23)c1`, the Potency result is “inactive”. The figure for `CC(C)(C)c1cc(C=C(C#N)C#N)cc(Br)c1O` is 20.6 µM (active); for `CCc1c(C(=O)C(N)=O)c2c(OCC(=O)O)cccc2n1Cc1ccccc1` it is “inactive”; for `COC1=C[C@@H]2[C@@H]3Cc4ccc(OC)c(O)c4[C@]2(CCN3C)CC1=O` it is “inactive”. Take `O=C(N[C@H]1CN2CCC1CC2)c1ccc(Cl)cc1`: the Potency result was “inactive”. Take `COc1ccc2c(c1)CN(C)CC2c1ccc(Cl)c(Cl)c1` (centres undefined): the Potency result is “inactive”. Turning to `O=c1[nH]c2ccccc2n1C1CCN(Cc2ccc(-c3[nH]c4cc5ncnc5cc4nc3-c3ccccc3)cc2)CC1`, the Potency entry was “inactive”. The entry for `Cc1ccccc1-n1c(Cn2ncc3c(N)ncnc32)nc2cccc(C)c2c1=O` is “inactive”; for `O=C(NCC1CCOCC1)c1cnc(Nc2ccc(Cl)cc2Cl)nc1C(F)(F)F` it is “inactive”; for `CCC(=O)OC1CCC2C3CCC4=CC(=O)CC[C@@]4(C)C3CC[C@]12C` (some centres undefined) it is “inactive”. Turning to `CN1CCN(c2ccc([N+](=O)[O-])c3no[n+]([O-])c23)CC1`, the Potency result is “inactive”. `c1ccc2c(CN3CCNCC3)cccc2c1`: the Potency entry was “inactive”. The entry for `CCN1C[C@]2(OC(=O)c3ccccc3NC(C)=O)CC[C@H](OC)[C@@]34[C@H]5CC6[C@@H](OC)C[C@](O)(C(C[C@@H]23)[C@@H]14)[C@@]5(O)[C@@H]6OC` is “inactive”.
